From PubChem BioAssay (NCI) come the findings set out here.

Common to all, as to assay: NCI-60 one-dose screen, 48 h (100 = growth as untreated, 0 = no growth, -100 = all killed)
The subject of one assay is SK-MEL-2 melanoma. Conditions: 10 µM unless noted.
Another assay has as its system EKVX NSCLC. The settings on record: 10 µM unless noted.
The next assay deals with SN12C renal. Conditions: 10 µM unless noted.
The test system of a further assay is UO-31 renal. The settings on record: 10 µM unless noted.
A further assay relates to TK-10 renal. Conditions: 10 µM unless noted.
For the next assay, the system named is A498 renal. The settings on record: 10 µM unless noted.
The test system of a further assay is CCRF-CEM leukemia. The settings on record: 10 µM unless noted.
Another assay deals with MOLT-4 leukemia. The settings on record: 10 µM unless noted.
A further assay has as its system SR leukemia. The settings on record: 10 µM unless noted.
The test system of a further assay is RPMI-8226 leukemia. The settings on record: 10 µM unless noted.
In the next assay the test system is OVCAR-8 ovarian. The settings on record: 10 µM unless noted.
A further assay has as its system OVCAR-5 ovarian. Conditions: 10 µM unless noted.
The test system of another assay is OVCAR-4 ovarian. The settings on record: 10 µM unless noted.
The next assay concerns SK-OV-3 ovarian. The settings on record: 10 µM unless noted.
The test system of a further assay is IGROV1 ovarian. The settings on record: 10 µM unless noted.
A further assay relates to OVCAR-3 ovarian. Conditions: 10 µM unless noted.
For the next assay, the system named is HS 578T breast. The settings on record: 10 µM unless noted.
Another assay concerns NCI/ADR-RES ovarian. Conditions: 10 µM unless noted.
The test system of the next assay is CAKI-1 renal. Conditions: 10 µM.

This is part of a sample that, as a whole, favours compounds with a hit. Of some 83,000 tested, about 20% had one in any assay.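 Negative percent growth values reflect cell death: -40 means 40% of the cells present at the start died, and -100 means all died.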 Unmarked numbers belong to inactive results. The source made the active and inactive calls. Rule for the calls: active = growth percent below 10; inactive = the rest.

Consider `Nn1c(CN2CCN(c3cc4c(cc3F)c(=O)c(C(=O)O)cn4C3CC3)CC2)n[nH]c1=S`, for which the growth in the assay with SK-MEL-2 melanoma was 95.9%; with EKVX NSCLC it was 102%; in the assay on SN12C renal it was 95.7%; in the assay on UO-31 renal it was 91.7%; in the assay with TK-10 renal it was 93.8%; in the assay on A498 renal it was 97.7%. Besides, the growth is 98.8% with CCRF-CEM leukemia; 103% in the assay on MOLT-4 leukemia; 99.1% with SR leukemia; 102% in the assay on RPMI-8226 leukemia; 106% in the assay with OVCAR-8 ovarian; 108% in the assay with OVCAR-5 ovarian. In addition, the growth is 102% in the assay with OVCAR-4 ovarian; 107% in the assay on SK-OV-3 ovarian; 97.3% in the assay with IGROV1 ovarian; 103% in the assay on OVCAR-3 ovarian; 108% with HS 578T breast; 106% in the assay on NCI/ADR-RES ovarian.
For the compound `CC1CCC(C(C)C)C(NN)C1` (stereo not given), the growth was 101% in the assay with SK-MEL-2 melanoma; 102% in the assay on EKVX NSCLC; 102% with SN12C renal; 88.8% in the assay with UO-31 renal; 96.5% in the assay on TK-10 renal; 105% in the assay on A498 renal. The growth is 89.5% with CCRF-CEM leukemia; 65.9% in the assay on MOLT-4 leukemia; 103% in the assay with SR leukemia; 104% with RPMI-8226 leukemia; 92.8% in the assay on OVCAR-8 ovarian; 107% in the assay on OVCAR-5 ovarian. In addition, the growth in the assay with OVCAR-4 ovarian is 111%; in the assay on SK-OV-3 ovarian, 91.8%; with IGROV1 ovarian, 109%; in the assay with OVCAR-3 ovarian, 113%; in the assay on HS 578T breast, 102%; in the assay on NCI/ADR-RES ovarian it was 106%.
In the case of `Cc1ccc(Cn2cc(COc3ccc4c5ccnc(C)c5n(CCCc5ccccc5)c4c3)nn2)cc1`, the growth was 94.7% in the assay with SK-MEL-2 melanoma; 80.7% in the assay with EKVX NSCLC; 94.5% with SN12C renal; 55.7% in the assay on UO-31 renal; 97.8% in the assay with TK-10 renal; 73.5% in the assay with A498 renal. In addition, the growth was 91.9% with CCRF-CEM leukemia; 78.2% in the assay with MOLT-4 leukemia; 81.9% with SR leukemia; 64.2% in the assay on RPMI-8226 leukemia; 94.2% in the assay on OVCAR-8 ovarian; 103% with OVCAR-5 ovarian. Moreover, the growth in the assay with OVCAR-4 ovarian was 96%; with SK-OV-3 ovarian, 96.9%; with IGROV1 ovarian, 87.5%; in the assay on OVCAR-3 ovarian, 92.6%; in the assay on HS 578T breast it was 89.8%; in the assay with NCI/ADR-RES ovarian, 76.4%.
In the case of `CCc1cccc(C)c1NC(=O)c1sc2nc3c(cc2c1N)CCCCC3`, the growth with SK-MEL-2 melanoma is 38.9%; in the assay with EKVX NSCLC it was 45.7%; in the assay with SN12C renal, 41.1%; with UO-31 renal, 51%; in the assay with TK-10 renal it was 66.7%; in the assay with A498 renal, 8.2% (active). In addition, the growth was 16.6% in the assay on CCRF-CEM leukemia; 26.7% in the assay with MOLT-4 leukemia; 14.4% in the assay with SR leukemia; 12.2% with RPMI-8226 leukemia; 28.9% in the assay with OVCAR-8 ovarian; 45% in the assay with OVCAR-5 ovarian. Further, the growth was 63.9% with OVCAR-4 ovarian; 36.9% in the assay with SK-OV-3 ovarian; 46.5% in the assay with IGROV1 ovarian; 3.96% (active) in the assay on OVCAR-3 ovarian; 36% with HS 578T breast; 14.2% in the assay on NCI/ADR-RES ovarian.
In the case of `O=C(O)c1cccc(S(=O)(=O)c2ccccc2)c1`, the growth in the assay on SK-MEL-2 melanoma is 104%; in the assay on EKVX NSCLC, 92.6%; with SN12C renal it was 102%; in the assay with UO-31 renal it was 96.1%; in the assay on TK-10 renal it was 93.2%; in the assay on A498 renal, 98.5%. In addition, the growth in the assay on CCRF-CEM leukemia was 103%; in the assay on MOLT-4 leukemia it was 99.6%; in the assay on SR leukemia, 97.1%; with RPMI-8226 leukemia, 103%; in the assay on OVCAR-8 ovarian it was 112%; with OVCAR-5 ovarian it was 99%. Further, the growth was 102% with OVCAR-4 ovarian; 116% with SK-OV-3 ovarian; 100% with IGROV1 ovarian; 107% in the assay on OVCAR-3 ovarian; 91.6% in the assay on HS 578T breast; 104% in the assay on NCI/ADR-RES ovarian.
Take `[2H]c1nc(Nc2ncc(F)c(-c3cc(F)c4nc(C)n(C(C)C)c4c3)n2)c([2H])c([2H])c1CN1CCN(CC)CC1`: the growth was 70.5% in the assay on SK-MEL-2 melanoma; 55% in the assay with EKVX NSCLC; 47.8% with SN12C renal; 23.1% in the assay on UO-31 renal; 35.1% with TK-10 renal; 44.2% in the assay on A498 renal. The growth in the assay on CCRF-CEM leukemia was 27.2%; in the assay on MOLT-4 leukemia it was 15.4%; in the assay with SR leukemia, 11.7%; with RPMI-8226 leukemia, 34.7%; in the assay with OVCAR-8 ovarian it was 74.3%; with OVCAR-5 ovarian, 49.8%. Besides, the growth in the assay with OVCAR-4 ovarian was 66.1%; in the assay on SK-OV-3 ovarian it was 35.7%; in the assay on IGROV1 ovarian, 39.1%; in the assay on OVCAR-3 ovarian, 73.1%; in the assay with HS 578T breast it was 29.9%; in the assay on NCI/ADR-RES ovarian it was 71%.
`Nc1nc(-c2cc3c(cc2Cl)NC(=O)/C3=C/c2ccccc2)cs1`: the growth is 71.3% in the assay on SK-MEL-2 melanoma; 34.7% with EKVX NSCLC; 51.9% in the assay with SN12C renal; 45.6% with UO-31 renal; 100% with TK-10 renal; 60% in the assay on A498 renal. Further, the growth is 16.1% in the assay with CCRF-CEM leukemia; 21.8% with MOLT-4 leukemia; 14.2% in the assay with SR leukemia; 37.6% with RPMI-8226 leukemia; 46.6% in the assay with OVCAR-8 ovarian; 108% in the assay on OVCAR-5 ovarian. The growth is 69.6% with OVCAR-4 ovarian; 81.1% with SK-OV-3 ovarian; 35.4% with IGROV1 ovarian; 29.8% with OVCAR-3 ovarian; 58.7% in the assay on HS 578T breast; 74.6% in the assay on NCI/ADR-RES ovarian.
On to `S=C=NP1(N=C=S)=NP(N=C=S)(N=C=S)=NP(N=C=S)(N=C=S)=NP(N=C=S)(N=C=S)=N1` (stereo not given), for which the growth is 95.8% in the assay on SK-MEL-2 melanoma; 95% with EKVX NSCLC; 102% in the assay on SN12C renal; 77.3% with UO-31 renal; 110% with TK-10 renal; 118% with A498 renal. For the same compound, the growth in the assay with CCRF-CEM leukemia is 105%; in the assay on MOLT-4 leukemia, 57.9%; with SR leukemia, 88.8%; in the assay with RPMI-8226 leukemia it was 103%; with OVCAR-8 ovarian, 95.6%; with OVCAR-5 ovarian, 107%. Besides, the growth was 96.7% in the assay on OVCAR-4 ovarian; 84.3% with SK-OV-3 ovarian; 97.9% with IGROV1 ovarian; 112% in the assay on OVCAR-3 ovarian; 98.5% in the assay with HS 578T breast.
Consider `COC(=O)Nc1nc2ccc(Sc3ccccc3)cc2[nH]1`, for which the growth in the assay on SK-MEL-2 melanoma is 53%; in the assay on EKVX NSCLC it was 57.1%; in the assay with SN12C renal, 44.6%; in the assay on UO-31 renal, 34.6%; in the assay with TK-10 renal it was 65.6%; in the assay with CAKI-1 renal, 39.1%. For the same compound, the growth in the assay on A498 renal was 13.9%; with CCRF-CEM leukemia, 10.7%; in the assay with MOLT-4 leukemia, 14.6%; in the assay with RPMI-8226 leukemia, 42.1%; in the assay with OVCAR-8 ovarian, 9.03% (active); in the assay with OVCAR-4 ovarian, 49.4%. The growth with SK-OV-3 ovarian was 13.5%; in the assay on IGROV1 ovarian it was 30.4%; with OVCAR-3 ovarian, -78.1% (active); in the assay on HS 578T breast, 30.3%; in the assay on NCI/ADR-RES ovarian, -30.1% (active).
